Experimental findings from PubChem BioAssay are described below.

For part of these data: Results with a measured potency or affinity are listed apart. Calls of active or inactive are those of the source.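 Rule for the calls, unless noted: active = fitted half-maximal concentration within the tested dose range, moderate curve steepness, a statistically real signal drop, and little compound fluorescence or tag-binding interference; inactive = the rest.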

Assay [1] concerns the target Cell division control protein 42 homolog (Homo sapiens) (UniProt P60953). Put plainly: activated mutant Cdc42 GTP-binding inhibitors, dose response, biochemical, multiplex bead flow cytometry, Bodipy-FL-GTP (AID 1333).
Assay [2] shares this target. Put plainly: wildtype Cdc42 GTP-binding inhibitors, dose response, biochemical, multiplex bead flow cytometry, Bodipy-FL-GTP (AID 1334;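 active = fitted half-maximal concentration within the tested range, moderate curve steepness, significant signal drop, and little compound fluorescence or bead-linkage interference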). Particulars: bead-based flow cytometry, Bodipy-FL-GTP binding to GST-Cdc42; at 100 µM (top of the series) unless noted. In general terms: In flow cytometry, cells or beads pass a laser one at a time.
In assay [3] the target is GTPase HRas (Homo sapiens) (UniProt P01112). Nature of the assay: inhibitors of GTP binding to wildtype Ras, dose response, biochemical, multiplex bead flow cytometry (AID 1335;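 active = fitted half-maximal concentration within 10 nM to 100 µM, steepness 0.5 to 2, significant signal drop, low assay interference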). The conditions noted are these: bead-based flow cytometry, Bodipy-GTP binding to GST-Ras; at 100 µM (top of the series) unless noted.
Chain of GTPase HRas (Homo sapiens) (P01112 whole entry, looked up): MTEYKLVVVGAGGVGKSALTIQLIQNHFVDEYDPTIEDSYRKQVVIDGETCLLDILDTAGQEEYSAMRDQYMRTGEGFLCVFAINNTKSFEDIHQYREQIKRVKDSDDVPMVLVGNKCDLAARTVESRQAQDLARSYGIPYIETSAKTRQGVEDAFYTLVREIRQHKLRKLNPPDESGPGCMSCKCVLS
Assay [4] concerns Ras-related protein Rab-7a (dog), GTP binding. Nature of the assay: Rab7 GTP binding inhibitors, potency, dose response, biochemical, wildtype, multiplex bead flow cytometry (AID 1336; call rule not given here).
Assay [5] addresses Ras-related C3 botulinum toxin substrate 1 (Homo sapiens) (UniProt P63000). Nature of the assay: wildtype Rac1 GTP binding inhibitors, dose response, biochemical, multiplex bead flow cytometry (AID 1340;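 active = dose curve with midpoint inside tested range, moderate steepness, plateau gap beyond fit error, low compound glow and bead-link interference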). The conditions noted are these: GST-Rac1 beads, Bodipy-FL-GTP binding; at 100 µM (top of the series) unless noted.
Assay [6] concerns the target GTPase HRas (Homo sapiens) (UniProt P01112). Nature of the assay: activated Ras mutant GTP binding inhibitors, dose response, biochemical, multiplex bead flow cytometry (AID 1341;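 active = dose-response curve with midpoint inside the tested range, moderate steepness, significant amplitude and little compound fluorescence or bead-attachment interference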;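 note: GST-tagged constitutively activated Ras mutant immobilized on beads and multiplexed with other GTPases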).

Chain of Cell division control protein 42 homolog (Homo sapiens) (P60953 whole entry, looked up): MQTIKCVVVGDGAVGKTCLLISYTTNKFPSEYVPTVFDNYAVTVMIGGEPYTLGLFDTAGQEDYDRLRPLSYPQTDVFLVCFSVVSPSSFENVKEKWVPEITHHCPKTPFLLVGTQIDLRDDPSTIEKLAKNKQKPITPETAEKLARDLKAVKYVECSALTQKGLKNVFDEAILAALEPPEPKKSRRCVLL

For `O=C(c1cccnc1SCCc1ccccc1)N1CCOCC1`, the compound was called inactive in assay [1], in assay [4] and in assay [6]. In addition, the fluorescence, percent of control (lower = inhibition) in assay [2] stood at 77.3%. In assay [3], the GTP binding, percent of control amounted to 101%. Also, the GTP binding signal, raw median fluorescence (lower = inhibition) (MCF (arbitrary fluorescence units)) in assay [5] turned out to be 64.8.

On to `Cc1ccc(Nc2ncccc2C(=O)O)cc1`, for which the result in assay [1], in assay [4] and in assay [6] was inactive. Further, in assay [2], the fluorescence, percent of control (lower = inhibition) turned out to be 58.7%. Besides, in assay [3], the GTP binding, percent of control amounted to 85.1%. Also, the GTP binding signal, raw median fluorescence (lower = inhibition) (MCF (arbitrary fluorescence units)) in assay [5] worked out at 31.3.

For the compound `Cc1nc2sccn2c1-c1nc(-c2cc3ccccc3o2)cs1`, the result in assay [1], in assay [4] and in assay [6] was inactive. For the same compound, the fluorescence, percent of control (lower = inhibition) in assay [2] turned out to be 50.9%. The GTP binding, percent of control in assay [3] came to 57.4%. In assay [5], this compound gave a GTP binding signal, raw median fluorescence (lower = inhibition) (MCF (arbitrary fluorescence units)) of 155.

On to `O=C(CSc1n[nH]c(=O)[nH]c1=O)N/N=C/c1ccccc1`, for which the outcome in assay [1], in assay [4] and in assay [6] was inactive. Besides, the fluorescence, percent of control (lower = inhibition) in assay [2] was 49.5%. Further, the GTP binding, percent of control in assay [3] is 61.4%. This compound also gave a GTP binding signal, raw median fluorescence (lower = inhibition) (MCF (arbitrary fluorescence units)) in assay [5] of 197.

For the compound `Cc1cc(NS(=O)(=O)c2ccc(Nc3nc(-c4sc(N)nc4C)cs3)cc2)no1`, the compound was classed as inactive in assay [1], in assay [4] and in assay [6]. Besides, the fluorescence, percent of control (lower = inhibition) in assay [2] is 23.8%. Besides, the GTP binding, percent of control in assay [3] worked out at 58.3%. Besides, the GTP binding signal, raw median fluorescence (lower = inhibition) (MCF (arbitrary fluorescence units)) in assay [5] turned out to be 122.

For `Cc1n[nH]c(=S)c2nn(-c3ccccc3)c(C)c12`, the outcome in assay [1], in assay [4] and in assay [6] was inactive. In addition, the fluorescence, percent of control (lower = inhibition) in assay [2] turned out to be 47.4%. Besides, in assay [3], the GTP binding, percent of control is 63.6%. The GTP binding signal, raw median fluorescence (lower = inhibition) (MCF (arbitrary fluorescence units)) in assay [5] is 188.

Take `O=C(O)/C=C/c1cn(Cc2ccccc2)nc1-c1ccccc1`: the outcome in assay [1], in assay [4] and in assay [6] was inactive. In assay [2], the fluorescence, percent of control (lower = inhibition) was 101%. For the same compound, the GTP binding, percent of control in assay [3] is 72.4%. Besides, the GTP binding signal, raw median fluorescence (lower = inhibition) (MCF (arbitrary fluorescence units)) in assay [5] worked out at 175.

As for `Cc1cccc(CNc2nc(C)ccc2C(=O)O)c1`, the compound was called inactive in assay [1], in assay [4] and in assay [6]. Besides, the fluorescence, percent of control (lower = inhibition) in assay [2] came out at 60.7%. The compound further came in with a GTP binding, percent of control in assay [3] of 218%. Besides, the GTP binding signal, raw median fluorescence (lower = inhibition) (MCF (arbitrary fluorescence units)) in assay [5] amounted to 58.

Consider `O=C(CSc1ccc2nnc(-c3ccccn3)n2n1)Nc1nccs1`, for which the compound was classed as inactive in assay [1], in assay [4] and in assay [6]. In addition, in assay [2], the fluorescence, percent of control (lower = inhibition) turned out to be 28.8%. In assay [3], this compound displayed a GTP binding, percent of control of 61.7%. Moreover, the GTP binding signal, raw median fluorescence (lower = inhibition) (MCF (arbitrary fluorescence units)) in assay [5] was 124.

Consider `Cn1c(=O)n(Cc2ccc(F)cc2)c(=O)c2c1nc1n2CCN1Cc1ccco1`, for which the call in assay [1], in assay [4] and in assay [6] was inactive. In addition, the fluorescence, percent of control (lower = inhibition) in assay [2] is 31.2%. Further, the GTP binding, percent of control in assay [3] came to 68.1%. In assay [5], this compound came in with a GTP binding signal, raw median fluorescence (lower = inhibition) (MCF (arbitrary fluorescence units)) of 164.

`O=C(O)c1cc2ccccc2nc1OCCc1ccccc1`: the outcome in assay [1], in assay [4] and in assay [6] was inactive. Moreover, the fluorescence, percent of control (lower = inhibition) in assay [2] is 55.8%. This compound also showed a GTP binding, percent of control in assay [3] of 222%. This compound also had a GTP binding signal, raw median fluorescence (lower = inhibition) (MCF (arbitrary fluorescence units)) in assay [5] of 50.3.

In the case of `COC(=O)c1cccc(Nc2cc(C)nc(-c3ccccc3O)n2)c1`, the call in assay [1], in assay [4] and in assay [6] was inactive. For the same compound, the fluorescence, percent of control (lower = inhibition) in assay [2] turned out to be 43.1%. In addition, in assay [3], the GTP binding, percent of control is 54.2%. Moreover, the GTP binding signal, raw median fluorescence (lower = inhibition) (MCF (arbitrary fluorescence units)) in assay [5] was determined as 148.

Take `COc1ccc(S(=O)(=O)N2CCOCC2)cc1NC(=O)COc1cccnc1[N+](=O)[O-]`: the compound was called inactive in assay [1], in assay [4] and in assay [6]. Also, the fluorescence, percent of control (lower = inhibition) in assay [2] stood at 36.2%. In assay [3], this compound registered a GTP binding, percent of control of 78.7%. In addition, the GTP binding signal, raw median fluorescence (lower = inhibition) (MCF (arbitrary fluorescence units)) in assay [5] was 190.

Consider `Cc1cccc(CCSc2ncccc2C(=O)O)c1`, for which the outcome in assay [1], in assay [4] and in assay [6] was inactive. Moreover, in assay [2], the fluorescence, percent of control (lower = inhibition) was found to be 119%. In assay [3], the GTP binding, percent of control stood at 320%. This compound also returned a GTP binding signal, raw median fluorescence (lower = inhibition) (MCF (arbitrary fluorescence units)) in assay [5] of 97.
